# Assay results published in the supplement of paper PMC6897291.
# Where a name gives a salt, the structure may show the parent alone.
# Key:
# U-2932 [1] = experiment: growth inhibition by drug alone (1 - RLU/untreated control) (fraction); higher = stronger inhibition; conditions: 177Lu-lilotomab satetraxetan 0 ug/ml
# Method in brief: (§1)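 RIVA or U-2932 cells were left untreated or pretreated for 18 h with a radiolabelled anti-CD37 antibody conjugate (~600 MBq/mg) at 0.5 µg/ml for RIVA or 1 µg/ml for U-2932. The cells were then washed and seeded at 3,000 cells/well on plates pre-printed with the Selleck Cambridge Cancer Compound library, dosed at 10/100 nM for RIVA and 10/1,000 nM for U-2932. From day 3, RealTime-Glo luminescence was read daily after 1 h at 37°C. Growth inhibition was taken as one minus RLU over the mean of the untreated no-drug wells, of which there were 48 per plate.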
# RIVA [2] = experiment: as above; conditions: 177Lu-lilotomab satetraxetan 0 ug/ml
# Method in brief: as §1
# U-2932 [3] = experiment: growth inhibition by drug plus 177Lu-lilotomab satetraxetan (1 - RLU/untreated control) (fraction); higher = stronger inhibition; conditions: 177Lu-lilotomab satetraxetan 1 ug/ml
# Method in brief: as §1
# RIVA [4] = experiment: as above; conditions: 177Lu-lilotomab satetraxetan 0.5 ug/ml
# Method in brief: as §1
SMILES,"growth inhibition by drug alone (U-2932 [1]; 10 nM, time (day): 3)","growth inhibition by drug alone (U-2932 [1]; 10 nM, time (day): 4)","growth inhibition by drug alone (U-2932 [1]; 10 nM, time (day): 5)","growth inhibition by drug alone (U-2932 [1]; 10 nM, time (day): 6)","growth inhibition by drug alone (U-2932 [1]; 1000 nM, time (day): 3)","growth inhibition by drug alone (U-2932 [1]; 1000 nM, time (day): 4)","growth inhibition by drug alone (U-2932 [1]; 1000 nM, time (day): 5)","growth inhibition by drug alone (U-2932 [1]; 1000 nM, time (day): 6)","growth inhibition by drug alone (RIVA [2]; 10 nM, time (day): 3)","growth inhibition by drug alone (RIVA [2]; 10 nM, time (day): 4)","growth inhibition by drug alone (RIVA [2]; 10 nM, time (day): 5)","growth inhibition by drug alone (RIVA [2]; 10 nM, time (day): 6)","growth inhibition by drug alone (RIVA [2]; 100 nM, time (day): 3)","growth inhibition by drug alone (RIVA [2]; 100 nM, time (day): 4)","growth inhibition by drug alone (RIVA [2]; 100 nM, time (day): 5)","growth inhibition by drug alone (RIVA [2]; 100 nM, time (day): 6)","growth inhibition by drug plus 177Lu-lilotomab satetraxetan (U-2932 [3]; 10 nM, time (day): 3)","growth inhibition by drug plus 177Lu-lilotomab satetraxetan (U-2932 [3]; 10 nM, time (day): 4)","growth inhibition by drug plus 177Lu-lilotomab satetraxetan (U-2932 [3]; 10 nM, time (day): 5)","growth inhibition by drug plus 177Lu-lilotomab satetraxetan (U-2932 [3]; 10 nM, time (day): 6)","growth inhibition by drug plus 177Lu-lilotomab satetraxetan (U-2932 [3]; 1000 nM, time (day): 3)","growth inhibition by drug plus 177Lu-lilotomab satetraxetan (U-2932 [3]; 1000 nM, time (day): 4)","growth inhibition by drug plus 177Lu-lilotomab satetraxetan (U-2932 [3]; 1000 nM, time (day): 5)","growth inhibition by drug plus 177Lu-lilotomab satetraxetan (U-2932 [3]; 1000 nM, time (day): 6)","growth inhibition by drug plus 177Lu-lilotomab satetraxetan (RIVA [4]; 10 nM, time (day): 3)","growth inhibition by drug plus 177Lu-lilotomab satetraxetan (RIVA [4]; 10 nM, time (day): 4)","growth inhibition by drug plus 177Lu-lilotomab satetraxetan (RIVA [4]; 10 nM, time (day): 5)","growth inhibition by drug plus 177Lu-lilotomab satetraxetan (RIVA [4]; 10 nM, time (day): 6)","growth inhibition by drug plus 177Lu-lilotomab satetraxetan (RIVA [4]; 100 nM, time (day): 3)","growth inhibition by drug plus 177Lu-lilotomab satetraxetan (RIVA [4]; 100 nM, time (day): 4)","growth inhibition by drug plus 177Lu-lilotomab satetraxetan (RIVA [4]; 100 nM, time (day): 5)","growth inhibition by drug plus 177Lu-lilotomab satetraxetan (RIVA [4]; 100 nM, time (day): 6)"
COc1cc([C@@H]2c3cc4c(cc3[C@@H](O[C@@H]3O[C@@H]5CO[C@@H](C)O[C@H]5[C@H](O)[C@H]3O)[C@H]3COC(=O)[C@H]23)OCO4)cc(OC)c1O [Etoposide (VP-16)],-0.0657,-0.0505,-0.0531,-0.0136,0.738,0.843,0.913,0.949,-0.26,-0.276,-0.302,-0.423,-0.0322,0.0869,0.148,0.202,-0.108,-0.0574,-0.0473,0.0279,0.823,0.901,0.945,0.969,0.345,0.51,0.549,0.556,0.681,0.776,0.816,0.845
O=C(CCCCCCC(=O)Nc1cccnc1)NO [Pyroxamide],-0.0932,-0.0929,-0.129,-0.234,0.82,0.79,0.759,0.717,-0.263,-0.352,-0.468,-0.514,-0.333,-0.305,-0.265,-0.306,-0.106,-0.0647,-0.00568,0.0937,0.6,0.542,0.472,0.474,0.358,0.433,0.464,0.49,0.454,0.507,0.511,0.509
CNC(=O)c1ccccc1Sc1ccc2c(/C=C/c3ccccn3)n[nH]c2c1 [Axitinib],-0.00761,0.0176,0.0231,-0.0205,0.0126,0.0489,-0.0091,-0.0631,-0.0928,-0.118,-0.216,-0.609,-0.116,-0.0759,-0.117,-0.195,0.0328,0.0444,0.0505,0.163,-0.0364,0.0807,0.114,0.196,0.405,0.507,0.522,0.533,0.439,0.479,0.492,0.484
O=NN(CCCl)C(=O)NC1CCCCC1 [Lomustine (CeeNU)],0.0125,-0.0069,-0.0761,-0.178,-0.00465,0.00866,-0.0378,0.00712,-0.055,-0.0849,-0.137,-0.324,-0.313,-0.232,-0.254,-0.408,0.00156,0.0498,0.0878,0.11,-0.00262,0.0596,0.0893,0.149,0.573,0.596,0.607,0.603,0.383,0.486,0.488,0.501
CCOc1cc2ncc(C#N)c(Nc3ccc(F)c(Cl)c3)c2cc1NC(=O)/C=C/CN(C)C [Pelitinib (EKB-569)],-0.0434,-0.0318,-0.0741,-0.211,0.227,0.204,0.154,0.148,-0.202,-0.214,-0.259,-0.439,-0.558,-0.51,-0.627,-0.809,-0.0948,-0.0187,-0.0319,-0.0653,0.276,0.3,0.292,0.357,0.334,0.432,0.448,0.476,0.182,0.368,0.372,0.405
CNC(=O)c1cc(Oc2ccc(NC(=O)Nc3ccc(Cl)c(C(F)(F)F)c3)cc2)ccn1 [Sorafenib (Nexavar)],0.065,0.061,0.0056,-0.0896,0.0548,0.172,0.16,0.0821,-0.0351,-0.0584,-0.0811,-0.269,-0.171,-0.0734,-0.0752,-0.125,-0.0368,-0.00107,-0.00478,0.0413,-0.000329,0.177,0.189,0.145,0.328,0.487,0.498,0.507,0.415,0.561,0.594,0.583
Nc1ncn([C@H]2C[C@H](O)[C@@H](CO)O2)c(=O)n1 [Decitabine],0.1,0.0737,-0.0105,-0.0724,-0.215,0.144,0.37,0.544,0.201,0.0484,-0.0488,-0.367,0.168,0.0495,-0.00108,-0.0694,0.0943,0.11,0.126,0.167,0.13,0.49,0.632,0.753,0.474,0.558,0.569,0.567,0.496,0.556,0.566,0.53
COc1ccc2c(c1)CCC1C2CCC2(C)C(NCCCCCCN3C(=O)C=CC3=O)CCC12 (stereo not drawn),0.079,0.0406,0.0171,-0.0318,-0.0546,0.0273,-0.0312,-0.361,-0.042,-0.062,-0.0736,-0.13,-0.374,-0.291,-0.321,-0.444,0.00613,0.0631,0.103,0.161,-0.0126,0.0436,0.0468,0.107,0.506,0.561,0.586,0.598,0.502,0.567,0.571,0.58
O=C1CN2Cc3c(ccc(Cl)c3Cl)N=C2N1 [Anagrelide hydrochloride],0.1,0.0554,-0.0277,-0.0568,0.0693,0.0958,0.0817,0.0377,0.16,0.111,0.0638,-0.0807,0.214,0.214,0.119,0.0727,0.101,0.119,0.141,0.272,0.0494,0.088,0.102,0.224,0.579,0.615,0.628,0.641,0.541,0.572,0.579,0.558
CC(C)C[C@H](NC(=O)CNC(=O)c1cc(Cl)ccc1Cl)B(O)O,-0.0591,-0.0376,0.0132,0.111,0.983,0.984,0.984,0.985,-0.217,-0.196,-0.201,-0.298,0.177,0.166,0.0904,-0.0331,-0.0412,-0.00704,0.027,0.197,0.984,0.985,0.985,0.987,0.38,0.491,0.522,0.525,0.656,0.686,0.668,0.59
C[C@]1(O)C[C@@H](c2nc(-c3ccc4ccc(-c5ccccc5)nc4c3)c3c(N)nccn32)C1 [Linsitinib (OSI-906)],-0.0175,-0.0545,-0.0282,0.0189,-0.0281,-0.0257,-0.0322,0.0723,-0.215,-0.216,-0.261,-0.348,-0.356,-0.307,-0.329,-0.365,-0.0826,-0.0138,0.0354,0.14,-0.09,-0.0306,0.0298,0.223,0.4,0.48,0.495,0.5,0.283,0.4,0.417,0.42
O=C1NC(=O)/C(=C\c2cccc(C(F)(F)F)c2)S1,-0.0629,-0.0752,-0.145,-0.158,-0.0663,-0.0763,-0.118,-0.219,-0.238,-0.269,-0.325,-0.41,-0.524,-0.503,-0.514,-0.584,-0.0851,-0.0351,0.0122,0.101,-0.0652,-0.0183,0.0099,0.134,0.418,0.47,0.492,0.508,0.391,0.456,0.458,0.45
COc1ccc(CCN(C)CCCOc2ccc(S(=O)(=O)c3c(C(C)C)n(C)c4ccccc34)cc2)cc1OC,0.0869,0.0667,0.0917,-0.0299,0.0603,0.0699,-0.0056,-0.132,0.00966,0.000445,-0.0789,-0.342,-0.377,-0.25,-0.308,-0.545,0.0456,0.0938,0.156,0.171,0.135,0.145,0.18,0.298,0.605,0.642,0.664,0.661,0.48,0.536,0.542,0.544
CNC(=O)c1cc(Oc2ccc(NC(=O)Nc3cc(C(C)(C)C)nn3-c3ccc4ncccc4c3)c(F)c2)ccn1 [DCC-2036 (Rebastinib)],0.0874,0.0635,0.096,-0.234,0.0869,0.114,0.104,0.0187,-0.0575,0.00723,-0.0883,-0.395,-0.428,-0.203,-0.231,-0.405,0.0343,0.0699,0.117,0.132,0.0878,0.127,0.208,0.293,0.44,0.57,0.586,0.613,0.486,0.607,0.626,0.633
O=C1[C@H](CC[C@H](O)c2ccc(F)cc2)[C@@H](c2ccc(O)cc2)N1c1ccc(F)cc1 [Ezetimibe (Zetia)],0.207,0.167,0.0126,-0.0222,0.1,0.113,0.0388,-0.0102,0.0453,0.0693,-0.0268,-0.174,-0.17,-0.068,-0.0985,-0.21,0.101,0.145,0.218,0.274,0.142,0.17,0.216,0.332,0.537,0.594,0.604,0.623,0.406,0.479,–,–
